From PubChem BioAssay AID1851 (National Center for Advancing Translational Sciences (NCATS), 2009)
In all, about 16,000 compounds went through this assay and about 2,600 (16%) were called active. Another 20% or so got no clear call; they are omitted. The list is a sample of the results. A number with no mark means an inactive call. The call rests on the fitted dose curve; in most records, active means well fitted curve in the direction sought with a large enough effect; inconclusive means small, poorly fitted or top-dose-only effect, or effect the other way; inactive means no such curve, though single readings can be large or run the other way.

Target: Cytochrome P450 2D6 (Homo sapiens) (UniProt P10635)
Assay: Cytochrome panel assay with activity outcomes
Settings: recombinant CYP, pro-luciferin dealkylation, luminescence, p450-cyp2d6; series mostly up to 57.1 µM
On the % scale 0 is the no-effect control and ±100 the full control effect.

Chain of Cytochrome P450 2D6 (Homo sapiens) (P10635 whole entry, looked up): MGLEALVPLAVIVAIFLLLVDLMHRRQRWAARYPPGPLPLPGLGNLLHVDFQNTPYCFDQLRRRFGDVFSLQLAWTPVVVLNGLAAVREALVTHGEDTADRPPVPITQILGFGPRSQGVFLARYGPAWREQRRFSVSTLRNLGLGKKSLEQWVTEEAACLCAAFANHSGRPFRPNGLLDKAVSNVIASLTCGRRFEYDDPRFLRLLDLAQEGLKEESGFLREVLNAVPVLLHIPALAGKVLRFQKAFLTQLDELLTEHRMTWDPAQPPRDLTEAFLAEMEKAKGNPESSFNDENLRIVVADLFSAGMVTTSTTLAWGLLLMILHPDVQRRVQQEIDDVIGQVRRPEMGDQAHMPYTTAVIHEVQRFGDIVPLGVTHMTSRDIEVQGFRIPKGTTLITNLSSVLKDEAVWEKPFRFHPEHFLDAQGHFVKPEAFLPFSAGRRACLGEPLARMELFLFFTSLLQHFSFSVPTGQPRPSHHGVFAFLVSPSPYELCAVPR

Compound	activity, negative = inhibition	AC50
O=C(c1cccs1)n1nc(-c2ccc(Cl)cc2)nc1NCc1ccco1		inactive
CNc1ccnc(-c2ccccc2CN(C)C)n1		39.8 nM (active)
CO/N=C\[C@@H](OC)[C@H](C)/C=C\CC(=O)OC	9.03% [at 11.4 µM]	
CC(=O)N1CCC2(CCCN(c3ccccn3)C2)CC1		inactive
O=C1C[C@H](c2ccccc2)[C@@H](c2ccc(Br)cc2)O1	-20.8% [at 11.4 µM]	
Cn1c(O)c(C(C#N)=C2N=c3ccccc3=N2)c2ccccc21		7080 nM (active)
COc1cc(C)ccc1OCCCOc1ccccc1Cl		inactive
COc1nc(C)nc(Cl)c1NC1=NCCN1		inactive
Nc1nc(N)nc(CCCc2nc(N)nc(N)n2)n1	19.1% [at 11.4 µM]	
C=CCNC(=O)c1cccn1-c1ccsc1C(=O)OC		inactive
O=S(=O)(C=C(c1ccccc1)c1ccccc1)c1ccccc1		inactive
Cc1cc(C)n(-c2ccc(F)cc2)c(=O)c1C(=O)O		inactive
N#Cc1ccc(-c2ccccc2)nc1SCC(=O)c1cccc(Cl)c1		inactive
Cc1cccc(CCNc2nc3ccccc3n3nnnc23)c1		inactive
COc1ccc(/C(C#N)=C/c2c(-c3ccc(Cl)cc3)nc3c(C)cccn23)cc1		inactive
COc1ccccc1N1CCN(c2nc3c(C)cccn3c(=O)c2C=O)CC1		inactive
Clc1ccc(-c2csc(N3CCC(c4ccccc4)C3)n2)cc1 (centres undefined)		inactive
C/C(=N\NC(=O)c1cccc(Br)c1)c1ccc(Br)cc1		inactive
CO[C@]1(NC(=O)C2SC(=C(C(N)=O)C(=O)O)S2)C(=O)N2C(C(=O)O)=C(CSc3nnnn3C)CS[C@H]21 (some centres undefined)	1.2% [at 25.6 µM]	
O=C(Nc1cccc(Cl)c1Cl)c1snnc1-c1ccccc1		10000 nM (active)
CC1=C(C#N)C(Nc2ccc(Cl)cn2)(C(F)(F)F)C(=O)N1 (centres undefined)		inactive
N#CCCn1c(=O)c(-c2ccc(Cl)cc2)nc2cnc(Oc3cccc(Cl)c3)nc21		inactive

Compound	activity, negative = inhibition	AC50
CCN(c1ccccc1)c1cc(NC)[n+](C)c(C)n1		3980 nM (active)
CC[C@H](Cc1c(I)cc(I)c(N)c1I)C(=O)O		inactive
O=C(COc1ccc(Cl)cc1)N(Cc1ccccc1)c1ccccn1		inactive
N[C@@H](Cc1cccc([N+](=O)[O-])c1)C(=O)O	1.07% [at 11.4 µM]	
O=C(C[C@@H](c1ccccc1)N1CCCCC1)c1ccccc1	-19.2% [at 11.4 µM]	
N#Cc1cc2nc(O)c(O)nc2cc1[N+](=O)[O-]		inactive
Cc1ccc(SCc2nnc(NC(=O)c3ccccc3)s2)cc1		inactive
COc1ccc(CSC2=C(C#N)C(=O)NC3(CCCCC3)S2)cc1	-3.33% [at 11.4 µM]	
CC(C)n1cc(/C=C2/SC(=O)N(CC(=O)Nc3ccc4c(c3)OCO4)C2=O)c2ccccc21		inactive
Oc1ccc2ccccc2c1Cc1c(O)ccc2ccccc12	3.09% [at 11.4 µM]	
CCOC(=O)C1CCCN(C(=O)/C=C/c2cccc([N+](=O)[O-])c2)C1 (centres undefined)		inactive
CC(C)CN1CC[C@@]2(CCCN(C(=O)c3csnn3)C2)C1		501 nM (active)
CC1(C)OC(=O)N(Cc2ccco2)C1(C)O (centres undefined)		inactive
CCOc1cc(CNCCc2ccc(S(N)(=O)=O)cc2)cc(Cl)c1OCc1ccccc1		355 nM (active)
O=C(/C=C/c1ccccc1)N1CCN(Cc2nc3ccccc3c(=O)[nH]2)CC1		inactive
CCOCC(=O)Nc1c(C(=O)Nc2ccccc2OC)oc2ccccc12		inactive
COc1ccc(NC(=O)CC#N)cc1OC		inactive
COc1ccc2c3c(ccc2c1)N[C@H](C(=O)O)CC3	3.59% [at 11.4 µM]	
CCOc1ccccc1Oc1c(C)oc2cc(OC(=O)c3ccco3)ccc2c1=O		inactive
CC(C)CN1CCC2(CC1)CCN(S(=O)(=O)c1ccccc1)CC2		1000 nM (active)
CO[C@@H]1COC(=O)[C@H]2CCCN2C(=O)C/C=C\[C@@H](C)[C@H](OC)COC(=O)[C@H]2CCCN2C(=O)C/C=C\[C@H]1C	9.95% [at 11.4 µM]	
O=C(CO)N/N=C/c1ccccc1F		inactive

Compound	activity, negative = inhibition	AC50
CC1=CC(C)(C)Nc2ccc(CSc3ccccc3)cc21		631 nM (active)
N#CC(=C1CCCC1)c1nc(-c2ccccc2)cs1		inactive
COc1cccc(-c2cncnc2NCCc2c[nH]c3ccc(OC)cc23)c1		2510 nM (active)
CCCCOc1cc(C[C@@H]2CNC(=O)N2)ccc1OC		inactive
CCOc1cc(CNCCc2ccc(S(N)(=O)=O)cc2)ccc1OCc1ccc(Cl)cc1		8910 nM (active)
CC1CCC(=NNC(=O)Cc2ccccc2)CC1 (centres undefined)		inactive
C/C=C1\C(=O)C[C@@H]2[C@@H]3CCC4=CC(=O)CC[C@@]4(C)[C@H]3CC[C@@]12C		inactive
O=C1CC(c2cccs2)c2cc3c(cc2N1)OCO3 (centres undefined)		8910 nM (active)
COC(=O)C1=C(C)C(c2ccc(OC)cc2)NC(=S)N1 (centres undefined)		inactive
CCOc1ccc(-n2c(=O)[nH]cc(C(=O)N3CCCc4ccccc43)c2=O)cc1		inactive
Cc1noc(C)c1C(=O)N1CCC[C@@]2(CCN(Cc3ccccc3)C2)C1		7940 nM (active)
CC(C)OC(=O)CSc1nc(-c2ccc(F)cc2)nc2ccc(F)cc12		inactive
CCOC(=O)C(C(=O)NCc1ccc(C)cc1)c1ncc(C(F)(F)F)cc1Cl (centres undefined)		inactive
C1CNCCOCCNCCN1		inactive
CC(C)=CCC/C(C)=C/CC/C(C)=C/CSc1ccccc1C(=O)O		inactive
c1ccc(CSCCc2ccncc2)cc1		1260 nM (active)
O=S(=O)(c1ccccc1)N1CCN(c2cc(-c3ccccc3)nc3ncnn23)CC1		inactive
CN(C)CCCO[C@H]1[C@@H]2OC(C)(C)O[C@@H]2O[C@@H]1[C@H](O)CO		inactive
O=C(Nc1nnc(CCS(=O)(=O)c2ccc(Br)cc2)s1)c1ccc([N+](=O)[O-])cc1		inactive
CC1CCN(C(=O)C2CCN(S(=O)(=O)c3cccc4nonc34)CC2)CC1		inactive
